Bioassay records from PubChem BioAssay.
Most compounds without a hit are left out; they make up all but 5.5% or so of the library.
Giardia killer: Small Molecules that selectively kill Giardia lamblia: qHTS. 340,000 compounds, 0.15% hits. Giardia lamblia trophozoite viability. activity change, % at 7.66 µM, hits read low. AID 540267, 2011; in the data active = activity change below about -80%; inconclusive = between about -30% and that limit;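 note: parasites exposed to compound for two days anaerobically before the ATP read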
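Giardia lamblia trophozoites (100 cells/well) were incubated with compounds for 48 h at 37 deg C under anaerobic conditions. Viability was read as ATP content by one-step luminescence after 15-30 min at room temperature.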
Coupling enz: qHTS Assay for Inhibitors of Fructose-1,6-bisphosphate Aldolase from Giardia Lamblia: Coupling assay counterscreen | coupling enzyme system counterscreen, AmpLite Red fluorescence | activity change, negative = inhibition, % at 58.2 µM, hits read low | 290,000 compounds, 0.67% hits | AID 2472, 2010; in the data active = activity change below about -30%
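First, compound is pin-transferred into glyceraldehyde-3-phosphate coupling-enzyme reagent at 57.5 uM final and held 10 min at RT. Next, substrate, coupling system and AmpLite Red are added. After 20 min RT, fluorescence (525/598 nm) is read.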
ELG1 repair inh: qHTS screen for small molecules that inhibit ELG1-dependent DNA repair in human embryonic kidney (HEK293T) cells expressing luciferase-tagged ELG1. Potency, µM (series often up to 46.1 µM), inactives show at the highest dose activity change, negative = inhibition, actives largely listed as inhibitors. AID 504467, 2011. 330,000 compounds, 2.3% hits. HEK293T ELG1-luciferase reporter, luminescence, 16 h; DNA damage induced by 5-fluorouridine; note: potency is the fitted concentration of half-maximal effect; nearly all actives have a fitted effect of over 55% in size
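Reporter activity after DNA damage by 5-fluorouridine is monitored. Compound-treated cells incubate 16 hr at 37 °C, then ONE-Glo is added for 30 min before luminescence reading.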
Sfp PPTase inh: qHTS Assay for Inhibitors of Bacillus subtilis Sfp phosphopantetheinyl transferase (PPTase) | AID 1490, 2009 | 310,000 compounds, 3.5% hits | 4'-phosphopantetheinyl transferase ffp (Bacillus subtilis), Q9F4F7 | Biochemical Sfp PPTase activity, qHTS | Potency, µM, for the others: largest response in the series, negative = inhibition, usual class: inhibitors;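 note: the enzyme is Sfp with the accession as filed and its product quenches rhodamine fluorescence; potency is the fitted concentration of half-maximal effect; 0% = enzyme reaction without inhibitor and -100% = no enzyme wells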
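Sfp 15 nM + cpd, 15 min RT; start w/ rhodamine-CoA 5 uM, BHQ-2-YbbR 12.5 uM (final); 50 mM Hepes pH 7.6, 10 mM MgCl2, 0.01% NP-40, 0.01% BSA; read 525/598 nm at 0 and 30 min.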
Sfp PPTase conf: Confirmation qHTS Assay for Inhibitors of Bacillus subtilis Sfp phosphopantetheinyl transferase (PPTase) | shares compounds with Sfp PPTase inh | Sfp PPTase enzymatic assay, qHTS titration | Potency, µM (series often up to 114 µM), for inactives: at the top dose activity change, negative = inhibition, actives largely listed as inhibitors | 380 compounds, 79% hits | AID 2701, 2010;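 note: potency is the fitted concentration of half-maximal effect; plate controls were uninhibited Sfp reaction for no effect and no enzyme control for full effect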
Target sequence (Q9F4F7 whole entry, looked up): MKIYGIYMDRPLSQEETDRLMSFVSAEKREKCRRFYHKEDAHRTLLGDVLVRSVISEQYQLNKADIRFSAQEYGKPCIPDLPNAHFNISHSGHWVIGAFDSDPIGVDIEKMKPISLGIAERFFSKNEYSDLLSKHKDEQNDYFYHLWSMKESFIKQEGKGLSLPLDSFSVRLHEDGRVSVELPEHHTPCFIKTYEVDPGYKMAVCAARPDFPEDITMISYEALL
Sfp gel assay: Gel-Based Assay for Inhibitors of Bacillus subtilis Sfp phosphopantetheinyl transferase (PPTase); 210 compounds, 20% hits; shares compounds with Sfp PPTase inh; AID 2707, 2010; Potency, µM, usual class: inhibitors; purified Sfp, gel-based phosphopantetheinylation read-out;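 active = potency below 100 µM; inconclusive = dose-dependent response but potency above 100 µM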;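 note: band intensities scaled against SCH202676 control wells before curve fitting; potency is an IC50 for inhibitors of Sfp transfer activity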
An asterisk follows results filed as active; i = inactive; ? = inconclusive; / = no result shown; ! = not active in a repeat. Unless noted, calls come from the whole dose curve; as a rule, active = well fitted curve in the direction sought with a large enough effect; inconclusive = small, poorly fitted or top-dose-only effect, or another doubt; inactive = no such curve, though single readings can be large; an effect the other way counts as inactive or inconclusive. Unless noted, % is set by controls: 0 for no effect and ±100 for the full control effect.

SMILES	Giardia killer	Coupling enz	ELG1 repair inh	Sfp PPTase inh	Sfp PPTase conf	Sfp gel assay
C[C@](N)(Cc1ccc(O)c(O)c1)C(=O)O	-4.7	-57.6*!	10.2%	12.6µM*	21µM*	i
CC(=O)Nc1ccc(S(=O)(=O)NCCSCc2cccc(Cl)c2)cc1	-2.0	-0.3	-24.2%	6.2%	/	/
CCOc1ccc(NC(=O)Nc2ccc3nsnc3c2)cc1	2.1	-6.4	?	17.8%	/	/
CC(=O)N1CCC(C(=O)Nc2nnc(C(C)C)s2)CC1	-19.5	/	/	/	/	/
COc1cccc(NC(=O)CSc2nc3c(c(-c4ccco4)c2C#N)CCCC3)c1	-23.6	3.5	-2.9%	20.0%	/	/
Cc1cc(SCC(=O)NN)c2cc(Br)ccc2n1	-2.7	7.0	6.2%	22.4µM*	?	/
CC(=O)N1CCC2(CC1)CCN(c1cccc(-c3ccccc3)c1)CC2	/	3.7	/	-26.6%	/	/
C=CCOn1c(=O)c(-c2ccc(Cl)cc2)[n+]([O-])c2ccccc21	42.9	-3.2	-2.7%	13.6%	/	/
N=c1c2c3c(sc2ncn1Cc1ccco1)CCCCC3	-3.3	-4.2	?	12.6µM*	-7.3%	i
Nc1nnc2c(n1)CCCC2	-3.4	-30.2*	0.1%	44.7µM*	52.7µM*	6.17µM*
COC(=O)CSc1nc2ccc(C)cc2[nH]1	-3.5	/	20.6%	6.7%	/	/
CC(C)(C)c1ccc(/C=C/C(=O)Nc2ccc3c(c2)OCCO3)cc1	/	0.0	/	22.2%	/	/
CN(C(=O)C1CC1)C1CCS(=O)(=O)C1 (configuration not stated)	17.8	/	0.0%	/	/	/
Nc1ccc2nc(SCC(=O)N3CCOCC3)sc2c1	3.0	-0.5	?	8.9%	/	/
CCOC(=O)c1c(N)sc2c1CCN(Cc1ccccc1)C2	/	-3.7	/	10µM*	21µM*	/
c1csc(-c2nc3ccccc3s2)c1	17.2	-1.4	?	35.5µM*	46.9µM*	?
CC(C)N(C(=O)Nc1ccc2nsnc2c1)C(C)C	1.0	-36.7*	0.3%	4.47µM*	23.5µM*	i
CO/N=C(/C(=O)N[C@@H]1C(=O)N2C(C(=O)O)=C(CSC(=O)c3ccco3)CSC12)c1csc(N)n1 (some centres not stated)	/	/	/	56.2µM*	46.9µM*	6.17µM*
O=C(Cc1ccccc1Nc1c(Cl)cccc1Cl)OCO/N=[N+](\[O-])N1CCCC1	-16.1	-25.1	/	22.4µM*	26.4µM*	?
CCNc1ccc2noc3c2c1C(=O)c1ccccc1-3	-0.1	-4.9	-11.3%	-16.6%	/	/
CC(C)C(c1nnnn1Cc1ccc(F)cc1)N1CCN(c2ccc(O)cc2)CC1 (configuration not stated)	13.6	-9.5	-22.8%	15.8µM*	46.9µM*	/
CCOC(=O)c1c(-c2ccc(OC)cc2)csc1NC(=O)C1CCCO1 (configuration not stated)	1.5	3.1	-15.5%	15.8µM*	33.2µM*	/
O=S1(=O)C2CC3C=CC2(CN1Cc1cccc(F)c1)O3 (configuration not stated)	4.6	-0.1	/	7.8%	/	/
CS(=O)(=O)c1ccc(C(=O)NNC(=O)c2ccccc2-n2cccc2)cc1	-9.3	/	15.4%	/	/	/
COc1ccc(N2CCN(C(=O)CCc3nnc4ccc(N5CCOCC5)nn34)CC2)cc1	0.4	0.6	-5.7%	2.9%	/	/
SMILES	Giardia killer	Coupling enz	ELG1 repair inh	Sfp PPTase inh	Sfp PPTase conf	Sfp gel assay
Clc1ccc(-c2nn3c(C4COc5ccccc5O4)nnc3s2)cc1 (configuration not stated)	-21.1	1.2	10.2%	14.1µM*	33.2µM*	/
CC(C)C(C)NC(=O)CSc1nc2scc(-c3ccco3)c2c(=O)n1-c1ccccc1 (configuration not stated)	-15.4	6.1	0.0%	4.47µM*	29.6µM*	?
C/C=C/c1ccc(OCCCCn2cncn2)c(OC)c1	1.6	-5.3	?	1.12µM*	-1.1%	i
C[C@@H]1CN=C2N(CCNC(=O)CCC3CCCCC3)[C@H](Cc3ccc(O)cc3)CN21	-19.7	3.6	?	15.8µM*	?	/
O=C(CNCc1ccccn1)Nc1cc(S(=O)(=O)N2CCCCC2)ccc1Cl	-7.6	2.7	?	11.6%	/	/
COC(=O)c1sc2ccccc2c1N	-23.0	-1.6	?	14.1µM*	46.9µM*	/
CO/N=C(\C(=O)N[C@@H]1C(=O)N2C(C(=O)[O-])=C(C[n+]3cccc4c3CCC4)CS[C@H]12)c1csc(N)n1	/	/	/	56.2µM*	41.8µM*	55.6µM*
O=C(Nc1ccccc1)Oc1ccc[nH]c1=O	14.3	-43.6*	?	6.31µM*	21µM*	i
O=C(/C=C/c1ccncc1)c1ccc(NC(=O)c2ccccc2F)cc1	-6.9	2.3	?	5.62µM*	52.7µM*	/
O=C(CSc1c2c(nc3cc(Cl)ccc13)CCCC2)NCCN1CCOCC1	-11.3	1.1	-10.2%	13.4%	/	/
Cc1ccc(Cn2c(=S)[nH]c3ccc(N4CCOCC4)cc3c2=O)o1	-1.7	-29.4	-20.6%	2.51µM*	2.64µM*	/
CCC(C)NC(=O)C1CCC(CNS(=O)(=O)c2ccc3c(c2)N(C(C)=O)CCO3)CC1 (configuration not stated)	13.4	/	10.3%	30.9%	/	/
O=C(Nc1ccc(F)cc1)c1oc2ccccc2c1NC(=O)C1CC1	3.8	/	?	-4.9%	/	/
CCC(Oc1ccccc1)C(=O)Nc1nnc(S(=O)(=O)N2CCCC2)s1 (configuration not stated)	9.0	11.0	-12.7%	1.1%	/	/
CC(Cc1ccc(O)c(O)c1)(NN)C(=O)O (configuration not stated)	/	-5.6	/	50.1µM*	46.9µM*	i
O=C(C1CCN(c2nnc(-n3cccc3)s2)CC1)N1CCN(Cc2ccc3c(c2)OCO3)CC1	25.3	4.1	?	-8.4%	/	/
CN=c1nc(-c2ccccc2)n(-c2ccccc2)s1	21.6	/	?	/	0.835µM*	/
O=C(CSc1nnc(CNc2cccc(C(F)(F)F)c2)n1Cc1ccco1)NCc1ccco1	-3.7	-11.2	?	-9.5%	/	/
CC(C)(C)c1ccc(C(=O)CCCN2CCC(OC(c3ccccc3)c3ccccc3)CC2)cc1	/	/	/	50.1µM*	46.9µM*	i
